In PubChem BioAssay AID485288 (Southern Research Specialized Biocontainment Screening …, 2010):
Measured potencies and affinities stand elsewhere. Activity calls are given as the source filed them. No rule for the calls is given here.

Biological target: Large T antigen (Simian virus 40) (UniProt P03070)
Assay: SV40 large T antigen ATPase inhibitors, SAR follow-up, biochemical, ADP-Hunter detection, purified TAg, synthesized compounds, set 3 (AID 485288)

Sequence of Large T antigen (Simian virus 40) (P03070 whole entry, looked up): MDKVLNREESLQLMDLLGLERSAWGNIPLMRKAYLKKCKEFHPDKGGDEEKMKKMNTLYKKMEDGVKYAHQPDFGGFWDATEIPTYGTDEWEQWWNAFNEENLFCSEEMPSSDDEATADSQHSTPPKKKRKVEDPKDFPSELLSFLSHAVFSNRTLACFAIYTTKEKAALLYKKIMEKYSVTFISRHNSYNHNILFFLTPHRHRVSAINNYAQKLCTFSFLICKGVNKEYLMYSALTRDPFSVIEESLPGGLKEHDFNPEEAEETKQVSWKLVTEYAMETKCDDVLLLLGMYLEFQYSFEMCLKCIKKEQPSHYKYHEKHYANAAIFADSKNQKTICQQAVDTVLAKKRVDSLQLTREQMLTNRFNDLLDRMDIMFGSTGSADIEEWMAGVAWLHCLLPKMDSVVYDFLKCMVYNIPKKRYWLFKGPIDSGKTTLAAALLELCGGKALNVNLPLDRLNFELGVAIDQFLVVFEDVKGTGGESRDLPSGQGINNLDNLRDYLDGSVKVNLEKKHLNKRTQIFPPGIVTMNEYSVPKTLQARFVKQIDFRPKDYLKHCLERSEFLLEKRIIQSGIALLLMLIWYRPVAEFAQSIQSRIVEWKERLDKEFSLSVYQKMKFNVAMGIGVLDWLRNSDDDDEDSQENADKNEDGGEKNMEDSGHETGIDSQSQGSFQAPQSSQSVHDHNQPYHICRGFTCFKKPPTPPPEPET

| SMILES | outcome |
| --- | --- |
| Cc1cc(C(C)(C)c2ccc(O)c(C)c2)ccc1O | inactive |
| CC(C)(c1ccccc1)c1ccc(O)cc1 | inactive |
